Laboratory results from PubChem BioAssay (NCATS).
“And” between values parts separate entries of the source, which are not always exact repeats. Identical values can stand only once. Records with an inconclusive call do not appear. More than one record can exist for a structure, and the calls need not agree. The source made the active and inactive calls. Calls come from the whole dose curve; as a rule, active = well fitted curve in the direction sought with a large enough effect; inconclusive = small, poorly fitted or top-dose-only effect, or another doubt; inactive = no such curve, though single readings can be large; an effect the other way counts as inactive or inconclusive.

How the values were obtained:
[1] = biological target: Cytochrome P450 2C9 (Homo sapiens) (UniProt P11712); assay: qHTS Assay for Inhibitors and Substrates of Cytochrome P450 2C9 (AID 883); note: % is set by controls: 0 for no effect and ±100 for the full control effect; nearly all actives have a fitted effect of over 60% in size
Chain of Cytochrome P450 2C9 (Homo sapiens) (P11712 whole entry, looked up): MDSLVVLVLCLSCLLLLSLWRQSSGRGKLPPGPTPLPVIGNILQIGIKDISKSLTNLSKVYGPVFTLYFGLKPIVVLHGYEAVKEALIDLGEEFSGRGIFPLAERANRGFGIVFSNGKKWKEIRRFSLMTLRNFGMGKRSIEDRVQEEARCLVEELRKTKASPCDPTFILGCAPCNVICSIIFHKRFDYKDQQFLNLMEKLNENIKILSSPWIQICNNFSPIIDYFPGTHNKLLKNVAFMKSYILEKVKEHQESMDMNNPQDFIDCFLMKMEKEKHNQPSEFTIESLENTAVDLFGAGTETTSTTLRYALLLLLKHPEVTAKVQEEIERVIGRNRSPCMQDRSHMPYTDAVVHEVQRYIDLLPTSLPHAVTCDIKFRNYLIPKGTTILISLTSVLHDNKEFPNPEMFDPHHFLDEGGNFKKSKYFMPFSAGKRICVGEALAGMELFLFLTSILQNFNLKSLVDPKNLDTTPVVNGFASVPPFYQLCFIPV
Summary of the method: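 CYP2C9 deoxyluciferin hydroxylation, 37C, 60 min with NADPH regeneration; 10nM enzyme, 100uM Luciferin-H (KM). Glo detection reagent stopped reaction; luminescence normalized to sulphaphenazole (57uM) full inhibition.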

[2] = biological target: Cytochrome P450 3A4 (Homo sapiens) (UniProt P08684); assay: qHTS Assay for Inhibitors and Substrates of Cytochrome P450 3A4 (AID 884); note: nearly all actives have a fitted effect of over 50% in size; note: potency is the fitted concentration of half-maximal effect; for activity change, negative = inhibition: series mostly up to about 57 µM; % is set by controls: 0 for no effect and ±100 for the full control effect
Chain of Cytochrome P450 3A4 (Homo sapiens) (P08684 whole entry, looked up): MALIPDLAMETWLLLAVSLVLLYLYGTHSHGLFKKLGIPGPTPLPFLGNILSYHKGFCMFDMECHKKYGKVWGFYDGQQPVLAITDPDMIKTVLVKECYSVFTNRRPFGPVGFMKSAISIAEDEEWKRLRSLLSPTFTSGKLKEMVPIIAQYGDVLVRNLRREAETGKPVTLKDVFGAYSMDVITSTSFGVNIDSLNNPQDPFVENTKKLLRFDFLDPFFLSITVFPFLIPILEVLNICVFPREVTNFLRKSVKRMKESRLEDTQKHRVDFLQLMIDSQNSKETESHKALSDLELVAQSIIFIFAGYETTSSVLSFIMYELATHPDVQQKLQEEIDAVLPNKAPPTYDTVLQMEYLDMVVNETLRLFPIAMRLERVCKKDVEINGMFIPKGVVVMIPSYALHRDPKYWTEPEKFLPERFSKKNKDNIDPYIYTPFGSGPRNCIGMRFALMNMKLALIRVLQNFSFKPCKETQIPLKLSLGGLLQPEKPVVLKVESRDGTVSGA
Summary of the method: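 Luminescent readout of luciferin produced by CYP3A4 (20 nM) dealkylation of Luciferin-PPXE, 25 uM (its KM). NADPH-driven reaction ran 60 min at RT after 10 min compound preincubation; data scaled to 57 uM ketoconazole as 100% inhibition.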

[3] = biological target: Cytochrome P450 3A4 (Homo sapiens) (UniProt P08684); assay: qHTS Assay for Activators of Cytochrome P450 3A4 (AID 885); note: nearly all actives have a fitted effect of over 65% in size
Summary of the method: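 Luminescent readout of luciferin formed from 25 uM Luciferin-PPXE (KM level) by 20 nM CYP3A4 in 200 mM KPO4, with 60 min NADPH-driven reaction at room temperature after 10 min compound exposure. Ketoconazole (57 uM) defined 100% inhibition.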

[4] = biological target: Cytochrome P450 2D6 (Homo sapiens) (UniProt P10635); assay: qHTS Assay for Inhibitors and Substrates of Cytochrome P450 2D6 (AID 891);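 note: luciferin methyl ether substrate demethylated by CYP2D6 with NADPH regeneration; % is set by controls: 0 for no effect and ±100 for the full control effect; nearly all actives have a fitted effect of over 60% in size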
Chain of Cytochrome P450 2D6 (Homo sapiens) (P10635 whole entry, looked up): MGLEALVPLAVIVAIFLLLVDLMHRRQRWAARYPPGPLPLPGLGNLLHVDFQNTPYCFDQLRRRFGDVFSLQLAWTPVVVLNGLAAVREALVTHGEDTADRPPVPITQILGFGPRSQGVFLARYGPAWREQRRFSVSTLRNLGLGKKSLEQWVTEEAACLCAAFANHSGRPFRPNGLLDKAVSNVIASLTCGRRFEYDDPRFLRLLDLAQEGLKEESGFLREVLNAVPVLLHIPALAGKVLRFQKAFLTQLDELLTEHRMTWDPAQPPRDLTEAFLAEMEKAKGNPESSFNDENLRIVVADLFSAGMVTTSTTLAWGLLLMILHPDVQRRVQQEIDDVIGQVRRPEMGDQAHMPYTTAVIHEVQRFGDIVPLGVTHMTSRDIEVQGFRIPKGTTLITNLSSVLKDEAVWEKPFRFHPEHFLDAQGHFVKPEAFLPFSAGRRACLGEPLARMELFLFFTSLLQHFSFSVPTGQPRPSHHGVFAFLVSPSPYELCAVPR
Summary of the method: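 Luminescent read-out of luciferin formed by 5 nM human CYP2D6 demethylating 30 uM Luciferin-ME EGE (Km level) over 60 min at room temperature after NADPH regeneration addition. Data normalized to full inhibition by 1.43 uM quinidine.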

[5] = biological target: Cytochrome P450 2C19 (Homo sapiens) (UniProt P33261); assay: qHTS Assay for Inhibitors and Substrates of Cytochrome P450 2C19 (AID 899); note: nearly all actives have a fitted effect of over 60% in size; note: potency is the fitted concentration of half-maximal effect
Chain of Cytochrome P450 2C19 (Homo sapiens) (P33261 whole entry, looked up): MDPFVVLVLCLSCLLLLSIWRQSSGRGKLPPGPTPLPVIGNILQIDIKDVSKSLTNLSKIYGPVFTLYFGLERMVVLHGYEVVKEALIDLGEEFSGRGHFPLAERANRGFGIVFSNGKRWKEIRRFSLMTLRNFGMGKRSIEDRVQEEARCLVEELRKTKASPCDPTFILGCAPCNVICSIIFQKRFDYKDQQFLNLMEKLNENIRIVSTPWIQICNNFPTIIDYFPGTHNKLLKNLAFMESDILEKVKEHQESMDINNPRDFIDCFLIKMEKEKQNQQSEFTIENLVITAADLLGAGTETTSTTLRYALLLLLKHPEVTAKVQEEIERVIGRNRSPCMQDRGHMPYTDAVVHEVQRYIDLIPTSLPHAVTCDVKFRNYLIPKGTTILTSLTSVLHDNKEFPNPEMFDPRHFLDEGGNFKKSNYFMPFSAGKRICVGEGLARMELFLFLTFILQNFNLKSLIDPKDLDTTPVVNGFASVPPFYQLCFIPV
Summary of the method: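 In 50mM KPO4, the reaction held 5nM enzyme and KM-level (10uM) Luciferin-H EGE; it ran 60 min at 37C after NADPH regeneration and a 10 min compound preincubation. Luminescence values were scaled to 57uM ketoconazole as complete inhibition.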

With `COc1ccc(OC2C=CC(c3ccccc3)OC2CO)cc1` (stereo not given) the Potency [1] was “inactive”, the Potency [2] was 3.98 µM (active) and the activity change, positive = activation [3] was -66.9% [at 11.4 µM] (inactive).

`COc1ccc(/C=C/C(=O)c2ccc(OC)cc2O)cc1` was tested, and the Potency [1] was “inactive”, the Potency [2] was 3.16 µM (active) and the activity change, positive = activation [3] was -92.3% [at 11.4 µM] (inactive). For the same compound, the Potency [4] was “inactive”.

`CC1CN2C(CCC(C)C2c2ccc(Br)cc2)C(=O)O1` (stereo not given) was tested, and the Potency [1] was “inactive”, the activity change, negative = inhibition [2] was -15.8% [at 11.4 µM] (inactive) and -28.1% [at 11.4 µM] (inactive) and the activity change, positive = activation [3] was -51.1% [at 11.4 µM] (inactive). For the same compound, the Potency [4] was “inactive” and the Potency [5] was “inactive and 501 nM (active)”.

With `COc1ccc(C#CC2C=CC(OC(C)=O)C(COC(C)=O)O2)cc1` (stereo not given) the Potency [1] was “inactive”, the Potency [2] was 2.51 µM (active) and the activity change, negative = inhibition [2] was -3.53% [at 11.4 µM] (inactive). The activity change, positive = activation [3] was -88.8% [at 11.4 µM] (inactive), the Potency [4] was “inactive” and the Potency [5] was “inactive”.

`C/C=C/OC(=O)NC(c1ccccc1)[C@@]1(C(=O)OC)CCCC1=O` (stereo not given in full) was tested, and the Potency [1] was “inactive”, the Potency [2] was 1 µM (active) and the activity change, positive = activation [3] was -81.6% [at 11.4 µM] (inactive). For the same compound, the Potency [4] was “inactive” and the Potency [5] was 1260 nM (active).

For `COC(=O)NC(/C(C(=O)OC)=C(\C)NCc1ccccc1)c1cccc(F)c1` (stereo not given), the Potency [1] was “inactive” and the activity change, negative = inhibition [2] was -19.8% [at 11.4 µM] (inactive).

For `COc1ccc(OC2C=CC(C#Cc3ccc(F)cc3F)OC2CO)cc1` (stereo not given), the Potency [1] was “inactive”, the Potency [2] was 3.98 µM (active) and 3.16 µM (active) and the activity change, positive = activation [3] was -84.9% [at 11.4 µM] (inactive) and -82.9% [at 11.4 µM] (inactive). For the same compound, the Potency [4] was “inactive” and the Potency [5] was 398 nM (active).

For `C=CCOC(=O)C(C(C)=O)C(NC(=O)OC)c1cccs1` (stereo not given), the Potency [1] was “inactive”, the Potency [2] was 3.16 µM (active) and the activity change, positive = activation [3] was -101% [at 11.4 µM] (inactive). For the same compound, the Potency [4] was “inactive” and the Potency [5] was 398 nM (active).
